Assay results taken from PubChem BioAssay AID1159580 (chemical genetic matrix, 2015).
The whole screen tested about 5,500 compounds, of which about 2,000 (36%) were called active. Roughly 18% stayed inconclusive and do not appear here. Cut-off read from the data, not from the text of the source: active = normalized growth mostly below about 0.91 (no sharp cut-off); inconclusive = no clear call, values can overlap the other calls; inactive = mostly above about 0.92. This is one part of the list.

Assay: chemical genetic growth profiling, strain panel (AID 1159580);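 note: tested at 20 µM; growth read once vehicle control cultures reached saturation at 30 °C; 1 = growth at the plate median or of vehicle wells; lower values mean less growth of the strain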
Details: growth OD

Measured: normalized growth

COc1cc(-c2coc3cc(OC)c(OC)c(OC)c3c2=O)cc(OC)c1OC
inactive: S. cerevisiae deletion strains, locus YJR066W, strain TOR1, hits give low values 0.99 | S. cerevisiae deletion strains, locus YJR075W, strain HOC1, hits give low values 0.975 | S. cerevisiae deletion strains, locus YKL009W, strain mrt4, hits give low values 0.98 | S. cerevisiae deletion strains, locus YKL068W, hits give low values 0.988 | S. cerevisiae deletion strains, locus YKL085W, strain MDH1 (second series), hits give low values 0.973 | S. cerevisiae deletion strains, locus YKL085W, strain MDH1, hits give low values 0.973 | S. cerevisiae deletion strains, locus YKL160W, strain elf1, hits give low values 0.994 | S. cerevisiae deletion strains, locus YKR001C, strain vps1, hits give low values 1.02 | S. cerevisiae deletion strains, locus YKR026C, strain gcn3, hits give low values 0.997 | S. cerevisiae deletion strains, locus YKR091W, strain srl3, hits give low values 1 | S. cerevisiae deletion strains, locus YLL001W, strain dnm1, hits give low values 0.96 | S. cerevisiae deletion strains, locus YLL026W, hits give low values 0.996 | S. cerevisiae deletion strains, locus YLL041C, strain sdh2, hits give low values 0.996 | S. cerevisiae deletion strains, locus YLR027C, strain aat2, hits give low values 1.01 | S. cerevisiae deletion strains, locus YLR039C, strain RIC1, hits give low values 1 | S. cerevisiae deletion strains, locus YLR058C, strain SHM2, hits give low values 0.99 | S. cerevisiae deletion strains, locus YLR102C, strain apc9, hits give low values 1 | S. cerevisiae deletion strains, locus YLR113W, strain HOG1, hits give low values 0.98 | S. cerevisiae deletion strains, locus YLR221C, strain rsa3, hits give low values 0.997 | S. cerevisiae deletion strains, locus YLR258W, strain gsy2, hits give low values 0.989 | S. cerevisiae deletion strains, locus YLR262C, strain YPT6 (second series), hits give low values 0.972 | S. cerevisiae deletion strains, locus YLR262C, strain YPT6, hits give low values 1.01 | S. cerevisiae deletion strains, locus YLR268W, strain sec22, hits give low values 1.03 | S. cerevisiae deletion strains, locus YLR320W, strain mms22, hits give low values 1.01 | S. cerevisiae deletion strains, locus YLR330W, strain CHS5, hits give low values 0.998 | S. cerevisiae deletion strains, locus YLR342W, strain FKS1 (second series), hits give low values 1.08 | S. cerevisiae deletion strains, locus YLR342W, strain FKS1, hits give low values 1.01 | S. cerevisiae deletion strains, locus YLR357W, strain rsc2, hits give low values 0.953 | S. cerevisiae deletion strains, locus YLR370C, strain arc18, hits give low values 0.997 | S. cerevisiae deletion strains, locus YLR371W, strain rom2, hits give low values 1.01 | S. cerevisiae deletion strains, locus YLR384C, strain iki3, hits give low values 0.982 | S. cerevisiae deletion strains, locus YLR418C, strain cdc73, hits give low values 0.984 | S. cerevisiae deletion strains, locus YML016C, strain PPZ1, hits give low values 1 | S. cerevisiae deletion strains, locus YML032C, strain rad52, hits give low values 1.01 | S. cerevisiae deletion strains, locus YML120C, strain ndi1, hits give low values 0.997 | S. cerevisiae deletion strains, locus YML124C, strain tub3, hits give low values 0.989 | S. cerevisiae deletion strains, locus YMR058W, strain fet3, hits give low values 1.01 | S. cerevisiae deletion strains, locus YMR078C, strain ctf18, hits give low values 1.01 | S. cerevisiae deletion strains, locus YMR125W, strain sto1, hits give low values 0.992 | S. cerevisiae deletion strains, locus YMR129W, hits give low values 0.989 | S. cerevisiae deletion strains, locus YMR205C, strain PFK2, hits give low values 1.01 | S. cerevisiae deletion strains, locus YMR223W, strain ubp8, hits give low values 0.998 | S. cerevisiae deletion strains, locus YMR231W, strain pep5, hits give low values 0.987 | S. cerevisiae deletion strains, locus YMR307W, strain GAS1, hits give low values 1.13 | S. cerevisiae deletion strains, locus YNL067W, strain RPL9B, hits give low values 0.973 | S. cerevisiae deletion strains, locus YNL071W, strain lat1, hits give low values 1 | S. cerevisiae deletion strains, locus YNL183C, strain NPR1, hits give low values 0.984 | S. cerevisiae deletion strains, locus YNL209W, strain ssb2, hits give low values 1 | S. cerevisiae deletion strains, locus YNL233W, strain BNI4, hits give low values 0.982 | S. cerevisiae deletion strains, locus YNL248C, strain rpa49, hits give low values 0.983 | S. cerevisiae deletion strains, locus YNL250W, strain rad50, hits give low values 0.944 | S. cerevisiae deletion strains, locus YNL271C, strain bni1, hits give low values 0.995 | S. cerevisiae deletion strains, locus YNL298W, strain CLA4, hits give low values 0.996 | S. cerevisiae deletion strains, locus YNL307C, strain MCK1, hits give low values 1 | S. cerevisiae deletion strains, locus YNL322C, strain KRE1 (second series), hits give low values 0.998 | S. cerevisiae deletion strains, locus YNR049C, strain mso1, hits give low values 1 | S. cerevisiae deletion strains, locus YNR052C, strain pop2, hits give low values 0.977 | S. cerevisiae deletion strains, locus YOL012C, strain htz1 1.11 | S. cerevisiae deletion strains, locus YOL147C, strain pex11, hits give low values 0.998 | S. cerevisiae deletion strains, locus YOR001W, strain rrp6, hits give low values 0.997 | S. cerevisiae deletion strains, locus YOR061W, strain CKA2, hits give low values 1.01 | S. cerevisiae deletion strains, locus YOR069W, strain VPS5, hits give low values 0.989 | S. cerevisiae deletion strains, locus YOR070C, strain gyp1, hits give low values 0.991 | S. cerevisiae deletion strains, locus YOR080W, strain dia2, hits give low values 0.995 | S. cerevisiae deletion strains, locus YOR083W, strain WHI5, hits give low values 0.996 | S. cerevisiae deletion strains, locus YOR106W, strain vam3, hits give low values 0.988 | S. cerevisiae deletion strains, locus YOR136W, strain idh2, hits give low values 0.993 | S. cerevisiae deletion strains, locus YOR144C, strain elg1, hits give low values 0.997 | S. cerevisiae deletion strains, locus YOR184W, strain ser1, hits give low values 1.08 | S. cerevisiae deletion strains, locus YOR231W, strain MKK1, hits give low values 1.04 | S. cerevisiae deletion strains, locus YOR265W, strain rbl2, hits give low values 1.01 | S. cerevisiae deletion strains, locus YOR270C, strain vph1, hits give low values 1.01 | S. cerevisiae deletion strains, locus YOR290C, strain snf2, hits give low values 1.01 | S. cerevisiae deletion strains, locus YOR316C, strain cot1, hits give low values 0.99 | S. cerevisiae deletion strains, locus YPL051W, strain arl3, hits give low values 0.994 | S. cerevisiae deletion strains, locus YPL055C, strain LGE1, hits give low values 1.03 | S. cerevisiae deletion strains, locus YPL078C, strain atp4, hits give low values 0.998 | S. cerevisiae deletion strains, locus YPL106C, strain sse1, hits give low values 0.984 | S. cerevisiae deletion strains, locus YPL240C, strain hsp82, hits give low values 1 | S. cerevisiae deletion strains, locus YPL256C, strain CLN2, hits give low values 1.03 | S. cerevisiae deletion strains, locus YPR119W, strain clb2, hits give low values 0.975 | S. cerevisiae deletion strains, locus YPR141C, strain kar3, hits give low values 0.972 | S. cerevisiae deletion strains, locus YPR163C, strain tif3, hits give low values 1 | S. cerevisiae deletion strains, locus YPR167C, strain met16, hits give low values 0.995 | S. cerevisiae deletion strains, strain wtn01, hits give low values 1.03 | S. cerevisiae strains, strain wild type, hits give low values 1.02
